RE007 growth inh – qHTS Assay for Inhibitors of the HIV-1 protein Vpr; S. pombe RE007 Vpr strain, BacTiter-Glo ATP luminescence, 24 h; Potency, µM (titrated, usually from 92.2 µM), for inactives: at the top dose activity change, negative = less growth, hits mostly inhibitors; hit rate 0.21% among 360,000; AID 651644, 2012; active means well fitted falling curve with a large enough effect; inconclusive means small, poorly fitted or top-dose-only effect; inactive means no such curve, though single readings can be large or run the other way; further: potency means the concentration at half of the fitted maximal effect; on the % scale 0 is the no-effect control and ±100 the full control effect; nearly all actives have a fitted effect of over 50% in size
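Fission yeast RE007 carrying one integrated HIV-1 vpr copy, seeded at OD 0.01 in PMG+AL medium with 23 nL pinned compound. Grown 24 h at 30 degrees; viability read by BacTiter-Glo luminescence after 5 min.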
LmPK inh – qHTS Assay for Inhibitors of Leishmania Mexicana Pyruvate Kinase (LmPK). purified LmPK, Kinase-Glo ATP luminescence, 1 h. Potency, µM (titrated, usually from 57.5 µM), inactives show top-dose activity change, negative = inhibition, most hits filed as inhibitors. hit rate 0.37% among 290,000; further: potency means the concentration at half of the fitted maximal effect; on the % scale 0 is the no-effect control and ±100 the full control effect
Target sequence (Q27686 whole entry, looked up): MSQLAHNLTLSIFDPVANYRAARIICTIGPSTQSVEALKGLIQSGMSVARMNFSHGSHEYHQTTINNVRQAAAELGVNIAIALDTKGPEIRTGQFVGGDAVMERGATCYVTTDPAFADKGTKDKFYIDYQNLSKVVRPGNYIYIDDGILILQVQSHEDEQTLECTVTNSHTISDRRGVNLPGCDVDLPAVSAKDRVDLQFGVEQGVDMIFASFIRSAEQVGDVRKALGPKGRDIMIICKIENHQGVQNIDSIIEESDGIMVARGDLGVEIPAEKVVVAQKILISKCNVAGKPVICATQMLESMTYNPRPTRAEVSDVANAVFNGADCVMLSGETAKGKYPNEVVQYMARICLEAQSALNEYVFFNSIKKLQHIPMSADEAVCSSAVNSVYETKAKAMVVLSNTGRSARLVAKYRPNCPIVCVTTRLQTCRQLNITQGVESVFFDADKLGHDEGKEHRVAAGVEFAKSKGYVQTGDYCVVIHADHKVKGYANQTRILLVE
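Pyruvate kinase activity monitored as ATP production (luciferase luminescence). Conditions: 0.1 nM enzyme, 0.5 mM PEP, 0.1 mM ADP, 1 h, RT; normalized against uninhibited and no-enzyme wells.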
Shiga toxin inh – A qHTS for Small Molecule Inhibitors of Shiga Toxin; Vero cells, Shiga toxin protein synthesis inhibition reporter; inhibition, % at 38.7 µM; hit rate 9.2% among 290,000; AID 2315, 2010; in the data active means inhibition mostly above about 28%, no sharp cut-off; inactive means mostly below about 43%; further: 0% is about no effect
FBPA Giardia inh – qHTS Assay for Inhibitors of Fructose-1,6-bisphosphate Aldolase from Giardia Lamblia; A8B2U2; purified Giardia FBPA; Potency, µM (highest dose often 59.6 µM), inactives show at the top dose activity, negative = inhibition, actives largely listed as inhibitors; hit rate 0.71% among 290,000; further: potency means the concentration at half of the fitted maximal effect; on the % scale 0 is the no-effect control and ±100 the full control effect; nearly all actives have a fitted effect of over 55% in size
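Giardia FBPA (40 nM reagent) was preincubated 10 min at RT with compound (up to 57.5 uM final), then substrate plus GAPDH/TPI/NAD/arsenate coupling system with diaphorase/resazurin was added; resorufin fluorescence (525/598 nm) was read after 20 min.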
Tb PYK inh – qHTS of Trypanosoma Brucei Inhibitors. pyruvate kinase (Trypanosoma brucei), Q57TT1. TbPYK enzyme, Kinase-Glo Plus ATP luminescence, 45 min. Potency, µM (top dose mostly 76.8 µM), for inactives: at the highest dose activity, negative = inhibition, actives largely listed as inhibitors. hit rate 0.12% among 410,000; further: potency means the concentration at half of the fitted maximal effect; on the % scale 0 is the no-effect control and ±100 the full control effect; nearly all actives have a fitted effect of over 50% in size
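T. brucei PYK with substrate was exposed to pin-transferred compounds across a concentration series, then started with 130 uM ADP (final). After 45 min at room temperature, Kinase-Glo Plus luminescence was read, normalized and curve-fitted.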
Cycloheximide cs – Cycloheximide Counterscreen for Small Molecule Inhibitors of Shiga Toxin. cell reporter, cycloheximide protein synthesis inhibition counterscreen. max response, %. hit rate 12% among 300,000; in the data active means max response mostly above about 13%, no sharp cut-off; inactive means mostly below about 14%; further: read at 38.3 µM for the half of the compounds with a filed dose; 0% is about no effect
Numbers without * were called inactive; ? = inconclusive; . = no result shown. The entries come from a sample that favours hits as a whole. Unless noted, the call rests on the fitted dose curve; in most records, active means well fitted curve in the direction sought with a large enough effect; inconclusive means small, poorly fitted or top-dose-only effect, or another doubt; inactive means no such curve, though single readings can be large; an effect the other way counts as inactive or inconclusive.

SMILES | RE007 growth inh | LmPK inh | Shiga toxin inh | FBPA Giardia inh | Tb PYK inh | Cycloheximide cs
COC1CCN(C(=O)c2ccc3oc(C(C)C)nc3c2)CC1 | -16% | -2% | 20* | 10% | 1% | 23*
COc1ccc2c(n1)Sc1nc3ccccc3nc1N2 | -19% | -19% | 75* | -17% | -8% | 56*
O=C1/C(=C/c2ccccc2)CCC1C1CCCC1 (stereo unspecified) | -6% | -10% | 76* | 1% | 1% | 40*
CN1CCN(C(=O)CNC(=O)c2cccs2)CC1 | 30% | . | . | . | -4% | .
Cn1cccc1CC(=O)N/N=C/c1cccc2ccccc12 | 4% | 6% | 33* | 0% | 5% | 22*
C[N+]1(C)C2CCC1CC(OC(=O)C(O)c1ccccc1)C2 (stereo unspecified) | . | . | . | 3% | -8% | .
O=C1C(C=NCc2cccnc2)=C(O)c2ccccc21 | -9% | -25% | 101* | -6% | -10% | 72*
COc1cc(NC(=O)c2cc(-c3ccc(C)cc3)on2)cc(OC)c1OC | -23% | 7% | . | 15% | 12% | 11*
CCc1c(C)nc(SCC(=O)c2cccs2)c(C#N)c1C | -21% | -7% | 40 | 0% | -2% | 39*
O=C(C1CCN(c2nnc(-n3cccc3)s2)CC1)N1CCCCC1 | -6% | -6% | 20 | 7% | -2% | 20*
CCOC(=O)c1ccc(Nc2nc3nonc3nc2Nc2cccc(C)c2C)cc1 | . | . | . | . | 9% | .
CCCc1cc(=O)[nH]c(SCc2csc(-c3ccccc3)n2)n1 | 1% | 1% | 4 | -1% | -1% | 14
O=C(Nc1nc2ccc(Cl)cc2s1)c1cc(=O)c2ccccc2o1 | . | . | . | . | -2% | .
S=C(NCc1cccnc1)Nc1ccc2c(c1)OCO2 | 20% | 5% | 41 | -3% | -6% | 27*
CCn1c(=O)n(-c2ccc(C)c(F)c2)c(=O)c2sc3ccccc3c21 | . | . | . | . | 3% | .
O=C(N/N=C/c1c(O)n(CCc2ccccc2)c(=O)[nH]c1=O)c1ccccc1 | -2% | 8% | 31* | 9% | -2% | 30*
CCOc1ccc2nc(NC(=O)c3cnccn3)sc2c1 | -4% | -22% | 62* | 2% | -2% | 32*
CC(=O)Nc1ccc(-c2csc(NC(=O)Cc3ccccc3F)n2)cc1 | -11% | 2% | 23 | -8% | -1% | 14
CCc1ccc2nc(N(Cc3cccnc3)C(C)=O)sc2c1 | . | . | . | . | 7% | .
COc1cc(/C=C/C(=O)c2ccc(O)cc2O)ccc1O | . | . | 68* | -3% | . | 32*
c1ccc(CNc2ccc(N3CCOCC3)cc2)cc1 | . | . | . | . | -38% | .
O=S(=O)(c1ccc2c(c1)OCCO2)N1CCN(S(=O)(=O)c2ccccc2F)CC1 | . | . | -4 | . | . | 1
CC(C)c1ccc(/C=C/C(=O)Nc2nn[nH]n2)cc1 | . | -2% | 28 | ? | . | 13*
CN(C)c1ccc(C(=S)Nc2ccccc2)cc1 | -2% | -2% | 128* | 1% | 9% | 89*
CC(C)Oc1ccc(/C(O)=C2/C(=O)C(=O)N(CCN(C)C)C2c2cccs2)cc1 (stereo unspecified) | -2% | -1% | 74* | 0% | -9% | 18*
Cc1cc(C)n(CC2CC(=O)N(c3ccc(Cl)c(Cl)c3)C2=O)n1 (stereo unspecified) | 0% | 7% | -28 | -6% | 2% | -1
Cc1ccc(NC(=S)NNC(=O)c2nn(C)cc2Cl)cc1 | 1% | 6% | 15 | 6% | -22% | 19*
CC(C)(C)c1ccc(C(=O)NCC(=O)NNC(=O)c2ccccc2O)cc1 | -4% | . | . | . | 2% | .

From PubChem BioAssay
